The campaign covered roughly 59,000 compounds. About 6,500 (11%) were called active. Another 15% or so got no clear call; they are omitted. The sample holds actives, similar compounds and a random draw of the others, so the mix is not that of the screen. No stated cut-off is given here; in the data, active means max dye-equivalent concentration above about 10 nM; inconclusive means mostly about 1.1 nM to 9.6 nM; inactive means weaker than that. Peptide text beside a SMILES is read from it.
Test: qHTS Assay for Spectroscopic Profiling in A350 Spectral Region
Settings: Compound autofluorescence, 340/450 nm, Alexa 350 dye-equivalents; hits give high values

Max dye-equivalent concentration, active:
COc1ccc2nc(N3CCCC(O)C3)c(C#N)cc2c1 (configuration not stated) 130 nM
COc1ccc(OC)c(N=Cc2c(O)[nH]c3ccccc23)c1 64 nM
CCNc1ncc2ncc(=O)n(CCc3ccccc3)c2n1 89 nM
O=C(Nc1nc2cc3c(cc2s1)OCCO3)c1cccc(S(=O)(=O)N2CCOCC2)c1 15 nM
CCOc1ccc2[nH]c(=O)c(CN(CCCO)C(C)=O)cc2c1 290 nM
CCC1(C)Cc2c(sc3nc4n(c(=O)c23)CCCS4)CO1 (configuration not stated) 56 nM
COc1ccc(CNC(=O)c2cc3c(=O)n4ccccc4nc3n(CC3CCCO3)c2=N)cc1 (configuration not stated) 290 nM
O=C1CCC(C(=O)Nc2ccc(OC(F)F)cc2)N1 (configuration not stated) 22 nM
CCN1C(=O)/C(=C2\SC(N3CCCCC3)=NC2=O)c2ccccc21 17 nM
C=CCn1c2ccccc2c2nnc(SC(CC)C(=O)Nc3nc(C)c(C(=O)OCC)s3)nc21 (configuration not stated) 56 nM
CN(C)CCCn1c(N)c(C#N)c2nc(C#N)c(C#N)nc21 620 nM
CCCCc1cc(=O)oc2cc(C)cc(OCc3nn[nH]n3)c12 77 nM
COCCn1c(=O)c(CCc2ccccc2)nc2cnc(N3CCNCC3)nc21 60 nM
COc1ccc2[nH]c3ccc(OC)cc3c2c1 150 nM
COc1cccc(-c2cc3nc4c(c(N5CCC6(CC5)OCCO6)n3n2)CCCC4)c1 130 nM
COc1ccc(C2CC(c3ccc(C)cc3)Nc3nc(N)nn32)cc1 (configuration not stated) 2800 nM
CC(NCCO)C(=O)C12CC3CC(CC(C3)C1)C2 (configuration not stated) 43 nM
Cn1c(=O)c2c(nc(N3CCCCCC3)n2CC(O)COc2ccc(Cl)cc2)n(C)c1=O (configuration not stated) 49 nM
CCc1ccc2oc(-c3ccc(N)cc3)nc2c1 140 nM
N#Cc1cccc(-c2nc3cnc(N4CCNCC4)nc3n(C3CC3)c2=O)c1 350 nM
C/C(O)=C\c1nc(=O)c2c(C)cc(C)nc2n1-c1ccccc1 44 nM
CN1C(=O)c2ccc(NC(=O)c3c(F)c(F)c(F)c(F)c3F)cc2C1=O 110 nM
COc1ccc2c(CC(=O)Nc3nnc(C4CC4)s3)coc2c1 12 nM

Max dye-equivalent concentration, inactive:
CCOC(=O)CSc1nnc(CNC(=O)c2cccs2)n1-c1cc(OC)ccc1OC
O=C(O)c1ccc(-n2cccc2)cc1O
CC(Oc1ccc(Cl)cc1)C(=O)Nc1ncccn1 (configuration not stated)
Cc1ccc(N2CCN(S(=O)(=O)N(C)C)CC2)cc1Cl
Cc1cccc(C)c1NC(=O)CCCSc1nnc(-c2ccco2)n1-c1ccccc1
COc1ccc(CCn2nnnc2C(c2ccccc2)N2CCN(C)CC2)cc1OC (configuration not stated)
Cc1ccc(Cc2nc(-c3cccc(C)c3)no2)cc1
O=C(COc1ncnc2ccccc12)NC(=O)NCc1ccccc1
CN1CCN(c2nc3c(c(=O)[nH]c(=O)n3C)n2Cc2cccc3ccccc23)CC1
C[C@H]1O[C@@H](CC(=O)O)Cc2c1c(O)c1c(O)cc(-c3cc(=O)c4c(=O)c5c(c(=O)c=4c3=O)C[C@H](CC(=O)O)O[C@@H]5C)c(O)c1c2O
COC(=O)c1cc(S(=O)(=O)NC2CCN(Cc3ccccc3)CC2)cn1C
COc1ccc(Cl)cc1NC(=O)C1CC(=O)N(c2ccc(F)cc2)C1 (configuration not stated)
CC(=O)Nc1ccc(S(=O)(=O)Nc2nc3n(n2)C(c2ccccc2)CC(=O)N3)cc1 (configuration not stated)
Cc1cc(C(=O)CC#N)c(C)n1CC(F)(F)F
Cc1ccc(C(=O)N2CCCCCC2)cc1Br
Cc1ccc(-c2nnn(CC(=O)N(CCO)C(C(=O)NC(C)(C)C)c3ccncc3)n2)cc1 (configuration not stated)
CSc1cccc(NC(=O)CSc2ccccc2)c1
O=C(NCc1cccs1)C1CCN(S(=O)(=O)c2ccc3c(c2)OCCO3)CC1
CCCS(=O)(=O)N1CCN(C(=O)c2cccs2)CC1
O=S(=O)(N1CCOCC1)N1CCN(c2ccccc2F)CC1
O=C1c2ccccc2C(=O)N1c1ccccc1S(=O)C(F)(F)F (configuration not stated)
O=C(Nc1nsc(-c2ccccc2)n1)c1ccncc1
COc1ccc(C(=O)CSc2nccc(=O)[nH]2)cc1
Cc1ccc(C(=O)COc2cccc(NC(=O)c3ccco3)c2)cc1
OC(COc1cccc2ccccc12)CN1CCN(c2ccccn2)CC1 (configuration not stated)
O=C(O)c1nn(-c2ccc(Cl)cc2)c2c1C(=O)c1ccccc1C2=O
O=C(c1ccco1)N1CCC2(CC1)CN(c1ncccn1)C2
O=C1Nc2ccccc2C12Nc1ccccc1S2 (configuration not stated)
CCOC(=O)CSc1nnc(CNC(=O)c2cccs2)n1-c1ccccc1
CN1CCc2[nH]nc(-c3n[nH]c4c3CN(C)CC4)c2C1
COCCNc1ncnc2ccc(-c3ccccc3CN(C)C)cc12
Cc1ccsc1C(=O)OCC(=O)c1cc(C)n(CC2CCCO2)c1C (configuration not stated)
CC(=O)N1CSCC1C(=O)O (configuration not stated)
O=C(O)c1ccc(NC(=O)C2CCCCC2)cc1
CC(C)C[C@H](NC(=O)[C@@H]1O[C@H]1C(=O)O)C(=O)NCCCCN=C(N)N
CC(C)NC(=O)N1CC[C@@]2(CCCN(C(=O)c3cccc(F)c3)C2)C1
COc1ccc(-c2cc(C(F)(F)F)nc(SCCC(=O)NCc3ccco3)n2)cc1
COC(=O)c1ccc(NC(=O)C(C)N2C(=O)c3ccccc3C2=O)cc1 (configuration not stated)
CCCC(=O)N(CCc1ccccc1)Cc1nc2ccccc2c(=O)[nH]1
O=C(c1cnccn1)N1CCC[C@@]2(CCN(Cc3ccncc3)C2)C1
Cc1cc(Cl)c(S(=O)(=O)NCC2CCCO2)cc1OCC(N)=O (configuration not stated)
CCCCCNC(=O)Cc1ccc(OC)cc1
Cc1c(O)c(Br)c(C)c(O)c1Br (tested in a mixture with another compound)
CCc1nnc(NC(=O)CSc2nnc(COc3ccc(C#N)cc3)n2-c2ccccc2)s1
CCN(c1ccccc1)S(=O)(=O)c1cccc(C(=O)O)c1
CC1CN(C2CCCCC2)c2nc3c(c(=O)n(C)c(=O)n3C)n2C1 (configuration not stated)
CCOC(=O)CCCNC(=O)CN1C(=O)NC(CCc2ccccc2)C1=O (configuration not stated)
Cc1cc(C)nc(NC(=O)C(C)N2C(=O)c3ccccc3C2=O)n1 (configuration not stated)
CC1(C)SC2c3ccccc3C(=O)N2[C@@H]1C(=O)NCc1ccco1 (some centres not stated)
CSCCC(NC(=O)c1ccc(=O)n(C)n1)c1nc2ccccc2[nH]1 (configuration not stated)
CCOC(=O)c1c(NC(=O)CCC(=O)NCc2ccco2)sc2c1CCCC2
COc1ccc(OC)c([C@H](O)CNC(=O)CN)c1
Cc1ccc2nc(NC3=NCN(CCc4ccccc4)CN3)nc(C)c2c1
CCN(C(=O)CSc1ncn[nH]1)c1cccc2ccccc12
Cc1nc(C)c(C(=O)Nc2ccc(C)c(F)c2)o1
Nc1ccc2c3c(cccc13)C(=O)NC2=O
N#Cc1ccccc1-n1c(N)c(C(=O)N2CCCC2)sc1=S
CCC(c1nnnn1Cc1ccco1)N(CCc1ccccc1)Cc1cc2ccc(OC)cc2[nH]c1=O (configuration not stated)
Cc1cc(C)c(C#N)c(SCS(=O)c2ccc(C(C)(C)C)cc2)n1 (configuration not stated)
NS(=O)(=O)c1cc(C(=O)O)c(Cl)c([N+](=O)[O-])c1Cl
O=C(COc1ccc(S(=O)(=O)NCCc2ccccc2)cc1)N1CCCC1
O=c1cc(-c2ccc(O)c(O)c2)oc2cccc(O)c12
COCC(=O)N1CCC2(CCCN(c3ccccc3)C2)CC1
CCCC(=O)Nc1ccc(Cl)c(NC(=O)c2ccc(Br)o2)c1
CCCNS(=O)(=O)c1ccc(CCC(=O)NCc2cccnc2)cc1
O=C1c2ccccc2C(=O)N1CCc1nn[nH]n1
O=c1c2[nH]c3ccc(Cl)cc3c2ncn1Cc1ccccn1
OCCCNCc1ccccn1
Cc1cc(C(=O)COC(=O)c2cccs2)c(C)n1-c1c(C)n(C)n(-c2ccccc2)c1=O
O=S(=O)(O)CCN1CCOCC1
Cc1cc(C)cc(OCc2nnc(SCC(=O)OC3CCCCC3)o2)c1
O=C(N1CCOCC1)N1CCOCC1
O=C(NCCc1ccco1)c1nn(Cc2ccccc2)c(=O)c2ccccc12
O=C(Cn1c(=S)nc2ccccn21)N1CCc2ccccc2C1
Cc1ccc(NC(=O)C2CC(c3ccc(F)cc3)=NO2)cc1 (configuration not stated)
CC(C)(CSc1nncn1/N=C/c1ccco1)NS(=O)(=O)c1ccc(Cl)cc1
COc1ccc(CCNC(=O)CSc2nc(C)nc3c2oc2ccccc23)cc1OC
Cn1c(SCC(=O)c2cccs2)nnc1-c1ccco1
CC(=O)NC(C(=O)NCC(N)=O)C(C)C (configuration not stated) (HELM PEPTIDE1{[ac].[CC(C)C(N[*:1])C(=O)[*:2]].G.[am]}$$$$V2.0)

— PubChem BioAssay AID590 (National Center for Advancing Translational Sciences (NCATS), 2007)
